Reference: PubChem BioAssay (NCATS)
A number with no mark means an inactive call. Records with an inconclusive call do not appear. The source made the active and inactive calls. Calls come from the whole dose curve; as a rule, active = well fitted inhibition curve with a large enough effect; inconclusive = small, poorly fitted or top-dose-only effect; inactive = flat fitted curve, though single readings scatter.

What follows are compounds tested against Phospholipid hydroperoxide glutathione peroxidase GPX4 (Homo sapiens) (UniProt P36969) (assay: Primary qHTS Assay for Inhibitors of Recombinant Selenoprotein Glutathione Peroxidase 4 (GPX4) (AID 1845192; note: nearly all actives have a fitted effect of over 65% in size; for activity change, negative = inhibition: % is set by controls: 0 for no effect and ±100 for the full control effect)). Details: recombinant GPX4, GR-coupled NADPH fluorescence, 15 min; series mostly up to 27.8 µM; activity change, negative = inhibition: at the top concentration.
Method in brief: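 NADPH consumption, followed by fluorescence at 340/450 nm between 0 and 15 min, reports GPX4 activity via coupled glutathione reductase (100 nM). Enzyme 200 nM was pre-exposed to compound 30 min; 0.5 mM cumene hydroperoxide and 1 mM GSH served as substrates.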

Chain of Phospholipid hydroperoxide glutathione peroxidase GPX4 (Homo sapiens) (P36969 whole entry, looked up): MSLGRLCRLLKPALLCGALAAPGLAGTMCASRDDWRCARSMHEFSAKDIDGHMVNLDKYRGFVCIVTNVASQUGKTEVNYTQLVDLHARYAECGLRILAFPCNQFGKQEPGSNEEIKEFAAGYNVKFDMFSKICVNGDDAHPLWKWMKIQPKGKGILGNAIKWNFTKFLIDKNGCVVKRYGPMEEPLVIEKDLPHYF

| SMILES | activity change, negative = inhibition | outcome |
| --- | --- | --- |
| COc1cc(/C=C/C(=O)O[C@@H]2O[C@H](CO)[C@@H](O)[C@H](O)[C@H]2O)ccc1O | -11.2% |  |
| CC(=O)/C=C/C1(O)C(C)CC(O[C@@H]2O[C@H](CO)[C@@H](O)[C@H](O)[C@H]2O)CC1(C)C (stereo partly specified) |  | inactive |
| CC(=O)OC1CC2C(C)(C)C(=O)C=CC2(C)C2CC(=O)C3=C(CCC3C3=CC(O)OC3=O)C12C (stereo unspecified) | -9.43% |  |
| C=C(CCO)C(=O)OCC1OCC(OC(=O)C(=C)CCO[C@@H]2O[C@H](COC(=O)C(=C)CCO[C@@H]3O[C@H](CO)[C@@H](O)[C@H](O)[C@H]3O)[C@@H](O)[C@H](O)[C@H]2O)C(O)C1O (stereo partly specified) |  | inactive [at 15.3 µM] |
| CCC1OC(=O)C(C)CC(C)C(=O)/C(C)=C/C(C)C(=O)/C=C/C1(C)O (stereo unspecified) | -4.96% |  |
| CC(C)C1(O)C=C2C(=O)CC3C(C)(C(=O)O)CCCC3(C)C2CC1 (stereo unspecified) | -15.1% |  |
| CC(NC(=O)c1ccccc1N)C(=O)O (stereo unspecified) | -2.45% [at 50 µM] |  |
| CC(=O)/C=C/[C@H]1[C@](C)(O)[C@@H](O)[C@H](O)C2C(C)(C)CCC[C@@]21C (stereo partly specified) | -9.3% |  |
| CO[C@@H]1[C@]2(O)C(=O)N3/C=C\C(C)(C)c4[nH]c5ccccc5c4/C=C\3C(=O)N2[C@]23[C@H](CO)C(C)(C)N2c2ccccc2[C@]13O | -25.9% |  |
| CC(=O)NC1C(OC2CCC3(C)C(CCC4(C)C3CC=C3C5CC(C)(C)CCC5(C(=O)O)C(O)CC34C)C2(C)C)OC(CO)C(O)C1O (stereo unspecified) | -8.92% [at 15.3 µM] |  |
| COC(=O)C(CC1(OC(=O)C(C)C)c2ccccc2N2C(=O)C(C)(C)N(O)C21)n1cnc2ccccc2c1=O (stereo unspecified) | 4.47% |  |
| OC[C@H]1O[C@@H](OCc2ccccc2)[C@H](O)[C@@H](O)[C@@H]1O | -3.76% [at 50 µM] |  |
| COc1cc(/C=C/C(=O)O)ccc1O[C@@H]1O[C@H](CO)[C@@H](O)[C@H](O)[C@H]1O[C@@H]1OC[C@](O)(CO)[C@H]1O | -7.69% |  |
| CC(=O)OC1(C)CC(O)C2(O)C=COC(OC3OC(CO)C(O)C(O)C3O)C12 (stereo unspecified) |  | inactive |
| C[C@@H]1O[C@@H](O[C@H]2[C@H](Oc3cc(O)c(C(=O)CCc4ccc(O)cc4)c(O)c3)O[C@H](CO)[C@@H](O)[C@@H]2O)[C@H](O)[C@H](O)[C@H]1O | -3.85% [at 50 µM] |  |
| CC1(C)CCC2(C(=O)O)C(O)CC3(C)C(=CCC4C5(C)CCC(OC6OC(CO)C(O)C(O)C6OC6OC(CO)C(O)C(O)C6OC6OCC(O)(CO)C6O)C(C)(C)C5CCC43C)C2C1 (stereo unspecified) | -4.24% [at 15.3 µM] |  |
| C/C=C1/C[N+](C)([O-])C2Cc3c([nH]c4ccccc34)C(=O)CC1C2C(=O)OC (stereo unspecified) | -10.9% |  |
| COc1cc(-c2ccc(O)cc2)c(OC)c(O)c1C1=CC(=O)OC1CC(=O)O (stereo unspecified) | -13.2% |  |
| COC(=O)C(CC1(O)c2ccccc2N2C(=O)C(CC(C)C)NC21)n1cnc2ccccc2c1=O (stereo unspecified) | -8.53% |  |
| Cc1ccc(COC(=O)N2CC[C@@H](CNc3ncccn3)[C@@H](F)C2)cc1 | -5.78% [at 50 µM] |  |
| COc1cccc(Cn2ncc3c4sc(S(C)=O)cc4n(C)c3c2=O)c1 (stereo unspecified) | -3.89% [at 50 µM] |  |
| CN1C(=O)N(c2cc(Cl)cc(Cl)c2)C(=O)[C@@]1(C)Cc1ccc(Br)cc1 | -11.1% [at 50 µM] |  |
| CC1(C)CC[C@]2(C(=O)O)CC[C@]3(C)C(=CCC4[C@@]5(C)CC[C@H](O[C@@H]6O[C@H](C(=O)O)[C@@H](O)[C@H](O)[C@H]6O)C(C)(C)C5CC[C@]43C)C2C1 (stereo partly specified) |  | inactive [at 15.3 µM] |
| C[C@@H]1C(=O)O[C@H](C)[C@H]1C[C@@H](O)[C@](C)(O)[C@H]1CC[C@@]2(O)C3=CC(=O)[C@@H]4C[C@@H](O)[C@@H](O)C[C@]4(C)C3CC[C@]12C (stereo partly specified) |  | inactive |
| O=C(O)CC1CCC(c2ccc(-c3ccc(Nc4ccc(C(F)(F)F)nc4)cn3)cc2)CC1 (stereo unspecified) | -7.14% [at 50 µM] |  |
| CC(=C\C(C)O)/C=C(\C)C(=O)CC1CC(CC(N)=O)CC(=O)O1 (stereo unspecified) | -1.58% |  |
| COc1ccc(CCC(=O)O)c(O[C@@H]2O[C@H](CO)[C@@H](O)[C@H](O)[C@H]2O)c1 |  | inactive |
| C[C@@H]1O[C@@H](O[C@H]2[C@H](OC(=O)[C@]34CCC(C)(C)C[C@H]3C3=CCC5[C@@]6(C)C[C@@H](O)[C@@H](O)[C@@](C)(CO)C6[C@H](O)C[C@@]5(C)[C@]3(C)CC4)OC[C@H](O)[C@@H]2O)[C@H](O)[C@H](O)[C@H]1O[C@@H]1OC[C@@H](O)[C@H](O[C@H]2O[C@H](C)[C@@H](O)[C@H](O)[C@@H]2O)[C@H]1O (stereo partly specified) | -5.09% [at 15.3 µM] |  |

These compounds were tested against Luciferin 4-monooxygenase (Photinus pyralis) (UniProt P08659) (assay: Primary firefly luciferase (FLuc) qHTS assay for identification of artifact compounds. (AID 1845220; note: nearly all actives have a fitted effect of over 60% in size;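 for activity change, negative = inhibition: plate controls were DMSO vehicle for no effect and no enzyme for full effect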)). Details: purified firefly luciferase, luminescence, 5 min; series mostly up to 54.1 µM; activity change, negative = inhibition: at the top concentration.
Method in brief: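 FLuc 10 nM; luciferin 10 uM; ATP 10 uM; Tris-acetate pH 7.6, Mg-acetate 10 mM; 15 min RT preincubation; 5 min reaction; luminescence.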

| SMILES | activity change, negative = inhibition | outcome |
| --- | --- | --- |
| COC(=O)C(CC1CCCC1)c1ccc(S(C)(=O)=O)cc1 (stereo unspecified) | 1.05% |  |
| CC(C)/C=C1/NC(=O)C(C(C)C)n2c1nc1c(O)cccc1c2=O (stereo unspecified) |  | inactive |
| O=C(O)/C=C/c1ccc(O[C@@H]2O[C@H](CO)[C@@H](O)[C@H](O)[C@H]2O)cc1 | 4.35% |  |
| CC1CCCCCCCc2cc(O)cc(O)c2C(=O)O1 (stereo unspecified) | 1.19% |  |
| CSC(=O)OCC1=C[C@@H]2OC(=O)C3=CO[C@@H](O[C@@H]4O[C@H](CO)[C@@H](O)[C@H](O)[C@H]4O)[C@H]1[C@@H]32 |  | inactive [at 25.7 µM] |
| C=C1C[C@]23C[C@H]1CC[C@H]2[C@]1(C)CC[C@H](O)[C@@](C)(C(=O)O)[C@H]1[C@@H]3C(=O)O | -12.1% |  |
| C[C@@H]1O[C@@H](O[C@H]2[C@H](OC(=O)[C@]34CCC(C)(C)C[C@H]3C3=CCC5[C@@]6(C)CC[C@H](O[C@@H]7O[C@H](CO[C@@H]8OC[C@H](O)[C@H](O)[C@H]8O[C@@H]8OC[C@@H](O)[C@H](O)[C@H]8O)[C@@H](O)[C@H](O)[C@H]7O)C(C)(C)C6CC[C@@]5(C)[C@]3(C)C[C@H]4O)O[C@H](CO)[C@@H](O)[C@@H]2O)[C@H](O[C@@H]2O[C@H](CO)[C@@H](O)[C@H](O)[C@H]2O)[C@H](O)[C@H]1O[C@@H]1OC[C@@H](O)[C@H](O[C@@H]2OC[C@@H](O)[C@H](O)[C@H]2O)[C@H]1O (stereo partly specified) | 2.11% [at 6.45 µM] |  |
| CC(C)=CCC[C@](C)(O[C@@H]1O[C@H](CO)[C@@H](O)[C@H](O)[C@H]1O)[C@H]1CC[C@]2(C)[C@@H]1[C@H](O)CC1[C@@]3(C)CC[C@H](O)C(C)(C)C3[C@@H](O[C@@H]3O[C@H](CO)[C@@H](O)[C@H](O)[C@H]3O[C@@H]3O[C@@H](C)[C@H](O)[C@@H](O)[C@H]3O)C[C@]12C (stereo partly specified) | -2.06% [at 11.6 µM] |  |
| CC(C)(O)/C=C/C(=O)[C@](C)(O)[C@H]1[C@H](O)C[C@@]2(C)[C@@H]3CC=C4[C@@H](C=C(O[C@@H]5O[C@H](CO)[C@@H](O)[C@H](O)[C@H]5O)C(=O)C4(C)C)[C@]3(C)C(=O)C[C@]12C |  | inactive [at 25.7 µM] |
| C[C@H]1CCN2C[C@]34C[C@@]5(C(=O)Nc6c5ccc5c6OC=CC(C)(C)O5)C(C)(C)C3C[C@]12C(=O)N4C (stereo partly specified) | 1.84% [at 25.7 µM] |  |
| O=C(/C=C/c1ccc(O)c(O)c1)O[C@@H]1[C@@H](O)[C@H](OC2CCCCC2O)O[C@H](CO)[C@H]1O (stereo partly specified) | 3.11% [at 25.7 µM] |  |
| COc1cc(/C=C/C(=O)O[C@@H]2O[C@H](CO)[C@@H](O)[C@H](O)[C@H]2O)ccc1O | 3.54% |  |
| CC(=O)/C=C/C1(O)C(C)CC(O[C@@H]2O[C@H](CO)[C@@H](O)[C@H](O)[C@H]2O)CC1(C)C (stereo partly specified) |  | inactive [at 25.7 µM] |
| CC(=O)OC1CC2C(C)(C)C(=O)C=CC2(C)C2CC(=O)C3=C(CCC3C3=CC(O)OC3=O)C12C (stereo unspecified) |  | inactive [at 25.7 µM] |
| C=C(CCO)C(=O)OCC1OCC(OC(=O)C(=C)CCO[C@@H]2O[C@H](COC(=O)C(=C)CCO[C@@H]3O[C@H](CO)[C@@H](O)[C@H](O)[C@H]3O)[C@@H](O)[C@H](O)[C@H]2O)C(O)C1O (stereo partly specified) | 0.454% [at 25.7 µM] |  |
| CCC1OC(=O)C(C)CC(C)C(=O)/C(C)=C/C(C)C(=O)/C=C/C1(C)O (stereo unspecified) | 4.56% |  |
| CC(C)C1(O)C=C2C(=O)CC3C(C)(C(=O)O)CCCC3(C)C2CC1 (stereo unspecified) | -2.58% |  |

| SMILES | activity change, negative = inhibition | outcome |
| --- | --- | --- |
| CC(NC(=O)c1ccccc1N)C(=O)O (stereo unspecified) | -1.56% |  |
| CC(=O)/C=C/[C@H]1[C@](C)(O)[C@@H](O)[C@H](O)C2C(C)(C)CCC[C@@]21C (stereo partly specified) | -8.35% |  |
| CO[C@@H]1[C@]2(O)C(=O)N3/C=C\C(C)(C)c4[nH]c5ccccc5c4/C=C\3C(=O)N2[C@]23[C@H](CO)C(C)(C)N2c2ccccc2[C@]13O | 2.46% [at 25.7 µM] |  |
| CC(=O)NC1C(OC2CCC3(C)C(CCC4(C)C3CC=C3C5CC(C)(C)CCC5(C(=O)O)C(O)CC34C)C2(C)C)OC(CO)C(O)C1O (stereo unspecified) | -10.9% [at 25.7 µM] |  |
| COC(=O)C(CC1(OC(=O)C(C)C)c2ccccc2N2C(=O)C(C)(C)N(O)C21)n1cnc2ccccc2c1=O (stereo unspecified) | -0.87% [at 25.7 µM] |  |
| OC[C@H]1O[C@@H](OCc2ccccc2)[C@H](O)[C@@H](O)[C@@H]1O | 3.65% |  |
| COc1cc(/C=C/C(=O)O)ccc1O[C@@H]1O[C@H](CO)[C@@H](O)[C@H](O)[C@H]1O[C@@H]1OC[C@](O)(CO)[C@H]1O | -0.95% [at 25.7 µM] |  |
| CC(=O)OC1(C)CC(O)C2(O)C=COC(OC3OC(CO)C(O)C(O)C3O)C12 (stereo unspecified) | 2.45% [at 25.7 µM] |  |
| C[C@@H]1O[C@@H](O[C@H]2[C@H](Oc3cc(O)c(C(=O)CCc4ccc(O)cc4)c(O)c3)O[C@H](CO)[C@@H](O)[C@@H]2O)[C@H](O)[C@H](O)[C@H]1O |  | inactive |
| CC1(C)CCC2(C(=O)O)C(O)CC3(C)C(=CCC4C5(C)CCC(OC6OC(CO)C(O)C(O)C6OC6OC(CO)C(O)C(O)C6OC6OCC(O)(CO)C6O)C(C)(C)C5CCC43C)C2C1 (stereo unspecified) |  | inactive [at 11.6 µM] |
| C/C=C1/C[N+](C)([O-])C2Cc3c([nH]c4ccccc34)C(=O)CC1C2C(=O)OC (stereo unspecified) |  | inactive |
| COc1cc(-c2ccc(O)cc2)c(OC)c(O)c1C1=CC(=O)OC1CC(=O)O (stereo unspecified) | -10.8% |  |
| COC(=O)C(CC1(O)c2ccccc2N2C(=O)C(CC(C)C)NC21)n1cnc2ccccc2c1=O (stereo unspecified) |  | inactive [at 25.7 µM] |
| Cc1ccc(COC(=O)N2CC[C@@H](CNc3ncccn3)[C@@H](F)C2)cc1 | -27.8% |  |
| COc1cccc(Cn2ncc3c4sc(S(C)=O)cc4n(C)c3c2=O)c1 (stereo unspecified) | 3.41% |  |
| CN1C(=O)N(c2cc(Cl)cc(Cl)c2)C(=O)[C@@]1(C)Cc1ccc(Br)cc1 |  | inactive |
